Screens from PubChem BioAssay.
Most compounds without a hit are left out; they make up all but 3.2% or so of the library.
Tau fibril FP: inhibitors of human tau fibril formation. Potency, µM (highest dose often 57.7 µM), for inactives: at the top dose activity, negative = inhibition, actives largely listed as inhibitors. hit rate 0.39% among 280,000. K18 P301L tau heparin fibrillization, Alexa594 FP, 6 h. AID 1468. P10636; also: potency is read from the fitted curve at half-maximal effect; % is scaled to controls: 0 for no effect and ±100 for the full control effect; nearly all actives have a fitted effect of over 55% in size
Target sequence (P10636 561-689 P618L limits assumed): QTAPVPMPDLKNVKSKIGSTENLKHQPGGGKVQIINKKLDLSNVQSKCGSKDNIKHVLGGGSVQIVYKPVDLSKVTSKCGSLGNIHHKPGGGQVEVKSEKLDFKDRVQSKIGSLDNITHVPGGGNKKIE
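Human tau K18 […] P301L fragment, 15 uM unlabeled plus 0.24 uM Alexa 594-labeled tau (final), with compound and 20 uM heparin in 100 mM sodium acetate pH 7; 6 hr at 37 C, then Alexa 594 FP read.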
LMNA splice mod: modulators of lamin A splicing | HeLa LMNA splicing GFP/RFP minigene ratio, 48 h | Potency, µM (series often up to 46.1 µM), without a hit: at the highest dose ratio change, negative = inhibition, actives largely listed as inhibitors | hit rate 0.01% among 200,000; active = well fitted inhibition curve with a large enough effect in the signal ratio, with a control signal flat, not every such curve was filed as active; inconclusive = small, poorly fitted or top-dose-only effect, or effect the other way, or a change in a side signal; the % refers to the signal ratio; also: potency is read from the fitted curve at half-maximal effect; % is scaled to controls: 0 for no effect and ±100 for the full control effect
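S3 HeLa stable clones carrying a lamin A-EGFP splicing minigene plus DsRed2 were seeded at 600 cells/well in Opti-MEM with 2% FBS, pin-dosed and incubated 48 h at 37°C. Acumen cytometry (488 nm) gave the GFP/RFP total-intensity ratio.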
CBFb-RUNX1 inh: blocks binding between human CBF-beta and RUNX1; Q01196+Q13951; AlphaScreen CBFb-His/RUNX1-biotin binding, biochemical; Potency, µM (highest dose often 59.8 µM), without a hit: at the highest dose activity, negative = inhibition, most hits filed as inhibitors; 230,000 tested, under 10 active; also: % of control where 0% means no effect
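AlphaScreen proximity signal reports loss of binding between His-tagged CBF-beta and biotin-labelled RUNX1, each at 30 nM. Proteins are pre-associated for 20 minutes, compounds added for 15 minutes, then beads for 90 minutes, all at ambient temperature.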
JMJD2E inh: blocks human JMJD2E demethylase activity. B2RXH2. JMJD2E catalytic domain, FDH-coupled NADH fluorescence (FDH is formaldehyde dehydrogenase). Potency, µM (doses to about 57.1 µM), for inactives: at the highest dose activity change, negative = inhibition, usual class: inhibitors. hit rate 1.6% among 230,000. AID 2147; active = well fitted inhibition curve with a large enough effect, not every such curve was filed as active; inconclusive = small, poorly fitted or top-dose-only effect, or another doubt; inactive = no such curve, though single readings can be large or run the other way;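 also: potency is read from the fitted curve at half-maximal effect; 0% = wells with enzyme and -100% = buffer wells without enzyme; nearly all actives have a fitted effect of over 50% in size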
Target sequence (B2RXH2 1-337 limits assumed): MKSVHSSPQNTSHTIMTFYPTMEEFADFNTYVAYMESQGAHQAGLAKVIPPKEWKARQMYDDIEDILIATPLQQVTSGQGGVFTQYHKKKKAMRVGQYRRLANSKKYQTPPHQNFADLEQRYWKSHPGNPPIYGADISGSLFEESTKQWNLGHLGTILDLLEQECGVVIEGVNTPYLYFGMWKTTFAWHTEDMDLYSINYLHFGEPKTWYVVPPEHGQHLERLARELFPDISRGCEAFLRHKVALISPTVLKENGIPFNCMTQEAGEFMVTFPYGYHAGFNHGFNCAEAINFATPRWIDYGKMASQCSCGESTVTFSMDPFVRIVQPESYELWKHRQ
Tau ThT inhib: inhibitors of human tau fibril formation, thioflavin T binding | recombinant tau K18 P301L, heparin-induced fibrillization, ThT fluorescence | Potency, µM (doses to about 57.4 µM), without a hit: at the top dose activity, negative = inhibition, actives largely listed as inhibitors | hit rate 2.1% among 270,000 | AID 1460; also: potency is read from the fitted curve at half-maximal effect; % is scaled to controls: 0 for no effect and ±100 for the full control effect; nearly all actives have a fitted effect of over 55% in size
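In this qHTS, human K18 P301L tau is incubated with compound and heparin for 6 hr at 37 C, and Thioflavin T fluorescence then reports fibril load.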
Tau fluor cs: counter-screen for tau fibril formation inhibitors; tau K18 P301L (four-repeat tau fragment) Alexa594 fluorescence, heparin fibrillization; Potency, µM (series often up to 57.7 µM), without a hit: at the top dose activity change, negative = decrease; hit rate 0.93% among 280,000; also: potency is read from the fitted curve at half-maximal effect; % is scaled to controls: 0 for no effect and ±100 for the full control effect; nearly all actives have a fitted effect of over 55% in size
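Human K18 P301L tau (15 uM unlabeled plus 0.24 uM Alexa 594-labeled, final) in 100 mM sodium acetate pH 7 was mixed with compound and 20 uM heparin and incubated 6 hr at 37 C.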
An asterisk follows results filed as active; ? = inconclusive; / = no result shown; [ ] = remark or other dose. Unless noted, calls follow the shape of the dose curve; as a rule, active = well fitted curve in the direction sought with a large enough effect; inconclusive = small, poorly fitted or top-dose-only effect, or another doubt; inactive = no such curve, though single readings can be large; an effect the other way counts as inactive or inconclusive.

SMILES	Tau fibril FP	LMNA splice mod	CBFb-RUNX1 inh	JMJD2E inh	Tau ThT inhib	Tau fluor cs
CCOc1cc(OP(=S)(OC)OC)nc(CC)n1	/	/	24.2%	/	/	/
N[C@@H](Cn1oc(=O)[nH]c1=O)C(=O)O	-2.6%	?	-3.5%	20µM*	-8.4%	-12.2%
O=C(Nc1cccc(Cl)c1)c1cnc2sc(N3CCCC3)nn2c1=O	0.6%	?	/	/	3.3%	4.2%
O=C(OCC(=O)c1ccc([N+](=O)[O-])cc1)/C(=C\c1ccc(Cl)cc1)NC(=O)c1ccccc1	-7.8%	1.0%	9.2%	-17.8%	12.6µM*	?
O=[N+]([O-])c1cccc(O)c1	/	/	2.3%[21.7 µM]	/	/	/
Cc1ccccc1-c1nc(CS(=O)CC(=O)N2CCN(c3cc(Cl)ccc3C)CC2)c(C)o1 (stereo not given)	8.7%	/	/	/	?	-19.0%
CC(C)CCCC(C)C1CCC2C3CC(O)[C@@]4(O)CC(O)CC[C@@]4(C)C3CC[C@@]12C (stereo not given in full)	-3.9%	?	/	-5.1%	3.5%	-1.2%
CCN1C(=O)c2ccccc2Sc2ccc(NC(=O)Nc3ccc(Br)c(C)c3)cc21	15.8µM*	?	/	/	13.9%	?
CCOC(=O)c1ccc(N2C(=O)c3n[nH]c(-c4cccs4)c3C2c2ccc(C(C)(C)C)cc2)cc1 (stereo not given)	?	/	/	/	-1.7%	-20.1%
COc1cc(C(=O)N/N=C/c2ccc(OC(=O)N3CCOCC3)cc2)cc(OC)c1OC	2.3%	?	5.5%	28.2µM*	-17.9%	3.0%
NC(=O)c1ncn([C@H]2O[C@@H](CO)[C@@H](O)[C@@H]2O)n1	/	?	-15.0%[21.7 µM]	1.8%[25.5 µM]	/	/
COc1ccc(N2C(=O)CC(N3CCC(n4c(=O)[nH]c5ccccc54)CC3)C2=O)cc1 (stereo not given)	0.6%	7.9%	-4.2%	1.9%	-10.3%	-7.5%
CCOc1cccc(OCC)c2c(C)[n+](CC3CCCO3)c(C)c1-2 (stereo not given)	?	3.3%	?	?	20µM*	?
Cc1occc1C(=O)Nc1ccccc1	/	/	4.0%	/	/	/
O=C(N/N=C/c1c(O)n(Cc2ccco2)c(=O)[nH]c1=O)c1ccccc1	0.9%	/	?	?	/	-1.4%
CC(C)=CCCC1(C)C=Cc2c(O)c3c(c(CC=C(C)C)c2O1)OC12C(=CC4CC1C(C)(C)OC2(C/C=C(/C)C(=O)O)C4O)C3=O (stereo not given)	?	?	/	-19.6%	17.8µM*	-25.2%
Cc1cc(-c2nc3ccccc3s2)ccc1NC(=O)c1cc(Cl)ccc1Cl	-2.5%	/	/	/	?	-12.3%
O=C(c1ccc2nc(-c3ccco3)c(-c3ccco3)nc2c1)N1CCC2(CC1)OCCO2	20µM*	-4.9%	?	?	8.91µM*	?
Cc1cc(C)cc(OCC(=O)Nc2ccc(-c3nc4ccccc4s3)cc2)c1	-9.6%	-2.9%[46 µM]	/	/	?	-11.1%
COc1ccc(-n2cnc3cc(C(=O)N4CCC5(CC4)OCCO5)ccc32)cc1	-1.5%	/	-2.9%	28.1%	-5.3%	-7.4%
COc1ccc(N2C(=O)NC(=O)/C(=C\c3ccc([N+](=O)[O-])s3)C2=O)cc1	?	?	-23.4%	25.1µM*	14.1µM*	?
CCOc1ccccc1-n1c(O)c(C=Nc2ccc(N(CC)CC)cc2)c(=O)[nH]c1=O	-10.4%	?	-10.7%	-18.3%	?	-29.9%
CCCOC(=O)c1cc2c(cn1)[nH]c1ccccc12	-16.6%	/	?	/	?	?
COc1cccc(N2C(=O)NC(=O)/C(=C/c3ccc4c(c3)Cc3ccccc3-4)C2=O)c1	-12.9%	/	1.0%	?	?	-14.6%
CCOc1ccc(N2C(=O)NC(=O)/C(=C\c3cc(OC)c(OC)cc3[N+](=O)[O-])C2=O)cc1	?	-6.2%	2.2%	/	14.1µM*	-23.5%
SMILES	Tau fibril FP	LMNA splice mod	CBFb-RUNX1 inh	JMJD2E inh	Tau ThT inhib	Tau fluor cs
O=C(O)c1ccccc1-c1c2cc(Br)c(=O)cc-2oc2[c]([Hg])c(O)c(Br)cc12	?	?	-7.7%[21.7 µM]	5.01µM*	?	?
COCCCOc1ccnc(CS(=O)c2nc3ccccc3[nH]2)c1C (stereo not given)	?	?	-22.9%	/	10µM*	-24.9%
CC1=C(O)C(=O)C=C2C1=CC=C1[C@]2(C)CC[C@@]2(C)C3C[C@](C)(C(=O)O)CC[C@@]3(C)CC[C@@]12C (stereo not given in full)	?	/	15.3%	?	?	?
COc1c(CC=C(C)C)c2c(c3oc(=O)c(-c4ccc(O)cc4)c(O)c13)C=CC(C)(C)O2	4.1%	-13.9%	/	?	-25.0%	-24.8%
O=C1CC(N2CC=C(c3ccc(F)cc3)CC2)C(=O)N1c1ccc(F)cc1 (stereo not given)	?	7.8%	-0.2%	?	31.6µM*	?
CN1C[C@H](C(=O)N[C@@]2(C)O[C@@]3(O)C4CCCN4C(=O)C(Cc4ccccc4)N3C2=O)C[C@H]2c3cccc4[nH]cc(c34)C[C@H]21 (stereo not given in full)	3.2%	/	3.2%	-5.1%	-1.8%	?
CCOC(=O)c1ccc(N2C(=O)CC(N3CC=C(c4ccc(F)cc4)CC3)C2=O)cc1 (stereo not given)	1.1%	24.4%	10.3%	14.1µM*	?	-4.5%
COc1cc2c(c(OC)c1OC)-c1ccc(O)c(=O)cc1[C@H](N)CC2	/	?	1.3%[21.7 µM]	7.94µM*	/	/
CC(C)=CCCC1(C)C=Cc2c(O)c3c(c(CC=C(C)C)c2O1)OC12C(=CC4CC1C(C)(C)OC2(C/C=C(/C)C(=O)O)C4=O)C3=O (stereo not given)	?	/	5.4%	?	22.4µM*	-15.8%
COc1ccc(N2C(=O)NC(=O)/C(=C/c3ccc([N+](=O)[O-])s3)C2=O)cc1	31.6µM*	/	?	20µM*	/	?
